Results as given in PubChem BioAssay (NCATS).
Several values for one entry are separate records, joined by “and”; a condition that tells them apart may be missing. Equal values may be shown once. Records with an inconclusive call do not appear. Where a structure was tested more than once in an assay, its records may differ in their call. Activity calls are given as the source filed them. Unless noted, calls follow the shape of the dose curve; as a rule, active = well fitted curve in either direction with a large enough effect (not every such curve was filed as active); inconclusive = small, poorly fitted or top-dose-only effect, or another doubt; inactive = flat fitted curve, though single readings scatter.

Legend:
[1] = AP1 Signaling Pathway (AID 357);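 also: ME-180 reporter cells stimulated with EGF at its EC50 level; % is scaled to controls: 0 for no effect and ±100 for the full control effect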
How it was run: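 Beta-lactamase reporter under AP-1 response element, ME-180 background. Stimulus: EC50 EGF. Compound exposure 5 h, 37 °C. Detection: CCF4, 2.5 h RT, 460/530 nm. Values: AC50 from titration.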

[2] = molecular target: Cytochrome P450 1A2 (Homo sapiens) (UniProt P05177); assay: p450-cyp1a2 (AID 410; calls by dose curve; also: potency is read from the fitted curve at half-maximal effect;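 as to activity change, negative = inhibition: -100% = full effect of reference inhibitor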)
Sequence of Cytochrome P450 1A2 (Homo sapiens) (P05177 whole entry, looked up): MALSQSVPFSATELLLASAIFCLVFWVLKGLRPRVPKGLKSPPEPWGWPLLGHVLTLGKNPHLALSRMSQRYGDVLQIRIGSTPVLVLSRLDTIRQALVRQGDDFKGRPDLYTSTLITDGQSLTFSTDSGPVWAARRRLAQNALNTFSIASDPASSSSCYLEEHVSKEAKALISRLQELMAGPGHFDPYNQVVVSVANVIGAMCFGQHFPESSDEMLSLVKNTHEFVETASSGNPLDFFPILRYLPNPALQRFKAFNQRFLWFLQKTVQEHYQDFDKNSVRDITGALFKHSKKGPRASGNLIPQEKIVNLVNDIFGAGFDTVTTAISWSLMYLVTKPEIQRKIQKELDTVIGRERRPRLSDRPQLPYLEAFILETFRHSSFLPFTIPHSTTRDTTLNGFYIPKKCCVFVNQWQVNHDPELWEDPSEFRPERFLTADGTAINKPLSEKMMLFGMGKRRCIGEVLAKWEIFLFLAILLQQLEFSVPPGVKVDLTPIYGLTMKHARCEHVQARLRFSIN
How it was run: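 20nM CYP1A2, 100uM Luciferin-ME (=Km), 100mM KPO4; cpd 10 min RT; +NADPH regen, 60 min RT; stop/detect 20 min; luminescence. Normalized to furafylline 57 uM = full inhibition.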

[3] = NFAT Signaling Pathway (AID 444); conditions: Jurkat NFAT-bla M1, carbachol, beta-lactamase ratio, 5 h;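 also: carbachol stimulus at about its EC50 of 1 µM final; % is scaled to controls: 0 for no effect and ±100 for the full control effect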
How it was run: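 Jurkat cells carrying an NFAT-driven β-lactamase reporter and co-transfected muscarinic M1 receptor were treated with compound plus carbachol (1 uM final, an EC50 level) for 5 h at 37 °C. CCF4 loading followed for 1 h at RT; 460/530 nm ratio gave %activity.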

[4] = Stat Signaling Pathway (AID 446);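 also: ME-180 cervical cancer cells given 40 pM IL-6 alongside compound; SIE-controlled beta-lactamase reporter measured as 460/530 nm FRET emission ratio; % is scaled to controls: 0 for no effect and ±100 for the full control effect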
How it was run: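 Normalization used AC90 stimulation (300 pM IL-6) and AC90 inhibition (125 nM pan-JAK inhibitor at 40 pM IL-6). The underlying signal is SIE-driven beta-lactamase in ME-180 cells after 5 h IL-6 exposure with compound.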

[5] = molecular target: Glucocorticoid receptor (Homo sapiens) (UniProt P04150); assay: GR-EFC Redistribution (AID 451; calls by dose curve; also: potency is read from the fitted curve at half-maximal effect); conditions: CHO-K1 GR-EFC translocation, beta-gal luminescence, 2 h
Sequence of Glucocorticoid receptor (Homo sapiens) (P04150 whole entry, looked up, the tested form may be a part): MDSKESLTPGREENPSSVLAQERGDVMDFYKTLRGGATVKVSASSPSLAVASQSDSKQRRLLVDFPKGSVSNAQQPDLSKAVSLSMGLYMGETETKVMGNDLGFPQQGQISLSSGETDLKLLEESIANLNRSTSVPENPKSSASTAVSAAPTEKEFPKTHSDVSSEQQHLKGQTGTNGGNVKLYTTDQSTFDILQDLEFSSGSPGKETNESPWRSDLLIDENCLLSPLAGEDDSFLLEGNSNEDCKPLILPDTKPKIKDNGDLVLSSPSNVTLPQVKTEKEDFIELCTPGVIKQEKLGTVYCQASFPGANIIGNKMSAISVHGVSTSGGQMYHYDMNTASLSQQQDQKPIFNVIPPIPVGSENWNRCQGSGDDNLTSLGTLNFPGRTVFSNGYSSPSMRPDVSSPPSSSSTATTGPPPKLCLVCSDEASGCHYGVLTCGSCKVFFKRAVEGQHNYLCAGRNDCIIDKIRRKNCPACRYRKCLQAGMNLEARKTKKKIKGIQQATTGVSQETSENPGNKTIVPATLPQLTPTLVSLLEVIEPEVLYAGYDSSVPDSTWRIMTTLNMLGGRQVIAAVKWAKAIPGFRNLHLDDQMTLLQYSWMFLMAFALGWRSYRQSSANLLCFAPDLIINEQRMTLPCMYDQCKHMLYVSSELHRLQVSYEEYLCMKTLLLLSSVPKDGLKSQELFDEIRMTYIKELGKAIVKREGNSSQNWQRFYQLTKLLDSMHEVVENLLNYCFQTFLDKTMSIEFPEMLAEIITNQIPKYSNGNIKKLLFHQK
How it was run: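 CHO-K1 cells stably expressing nuclear-localized β-gal enzyme acceptor and GR fused C-terminally to the enzyme donor fragment; ligand-driven nuclear translocation restores β-gal by complementation. Compounds titrated up to 46 uM final, 2 h at 37 °C; luminescence read.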

[6] = molecular target: 3',5'-cyclic-AMP phosphodiesterase 4B (Homo sapiens) (UniProt Q07343); assay: qHTS Assay for Inhibitors of PDE-IV (AID 607; active = well fitted activation curve with a large enough effect in the main read-out, with a control signal flat, not every such curve was filed as active; also: % of control where 0% means no effect)
Sequence of 3',5'-cyclic-AMP phosphodiesterase 4B (Homo sapiens) (Q07343 whole entry, looked up): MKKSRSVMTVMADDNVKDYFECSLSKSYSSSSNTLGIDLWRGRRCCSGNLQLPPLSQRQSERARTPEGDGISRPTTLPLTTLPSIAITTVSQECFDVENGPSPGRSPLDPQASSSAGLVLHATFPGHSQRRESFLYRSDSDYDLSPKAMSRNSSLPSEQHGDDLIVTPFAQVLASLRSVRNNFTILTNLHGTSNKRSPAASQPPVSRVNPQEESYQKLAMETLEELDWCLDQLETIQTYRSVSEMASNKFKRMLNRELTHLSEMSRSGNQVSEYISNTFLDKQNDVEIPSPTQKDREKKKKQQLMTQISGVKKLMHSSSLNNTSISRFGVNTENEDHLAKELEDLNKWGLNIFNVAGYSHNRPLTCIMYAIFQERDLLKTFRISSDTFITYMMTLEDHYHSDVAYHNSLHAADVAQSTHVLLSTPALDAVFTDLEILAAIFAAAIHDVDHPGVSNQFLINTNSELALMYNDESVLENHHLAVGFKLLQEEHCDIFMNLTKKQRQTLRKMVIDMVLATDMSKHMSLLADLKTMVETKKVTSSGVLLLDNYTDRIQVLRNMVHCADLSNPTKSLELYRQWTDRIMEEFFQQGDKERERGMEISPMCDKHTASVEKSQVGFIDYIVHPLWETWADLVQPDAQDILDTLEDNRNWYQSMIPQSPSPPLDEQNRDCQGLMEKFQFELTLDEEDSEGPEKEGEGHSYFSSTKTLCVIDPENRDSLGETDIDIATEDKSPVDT
How it was run: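 HEK293 ACTOne cells with CNG channel (1000/well), endogenous PDE4; membrane potential dye, compounds up to 22.9 uM final. Fluorescence Ex 535/Em 590; RO 20-1724 (100 uM final) as reference.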

[7] = molecular target: Mitogen-activated protein kinase 10 (Mus musculus) (UniProt Q61831); assay: JNK3 AlphaScreen Assay (AID 530);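 also: kinase came from lysate of stimulated human HepG2 cells; signal reports phosphorylation of biotinylated GST-cJun 1-79 at Ser73 with 10 µM ATP; % is scaled to controls: 0 for no effect and ±100 for the full control effect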
How it was run: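 Biotinylated GST-cJun(1-79) served as substrate for JNK3 in HepG2 lysates stimulated with IL-1beta and TNF-alpha. ATP was 10 uM final, pH 7.6. Ser73 phosphorylation was quantified by AlphaScreen (680 nm excitation).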

[8] = Cell Viability - BJ (AID 421; calls by dose curve;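 also: potency is read from the fitted curve at half-maximal effect; cells exposed to compound for 40 hours at 37 °C before readout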); conditions: BJ fibroblast viability, qHTS
How it was run: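 Normal human BJ foreskin fibroblasts, 1500/well in complete medium, treated 40 hr at 37 °C. Cellular ATP by CellTiter-Glo luminescence; normalized to DMSO and 100 uM tamoxifen, AC50 from Hill fit.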

[9] = Cell Viability - Jurkat (AID 426;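 active = dose-dependent loss of cell ATP signal giving a full or clear fitted curve, ranked by lower potency value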; also: potency is read from the fitted curve at half-maximal effect); conditions: qHTS
How it was run: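 Luminescent ATP read-out (CellTiter-Glo, 20 min at room temperature) after 40 hr compound exposure at 37 °C of Jurkat E6-1 cells, 5000/well. Decreased ATP taken as cytotoxicity; AC50 from standard Hill equation.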

[10] = Cell Viability - Hek293 (AID 427;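 active = compounds whose dose-response curve shows a full or clear partial loss of cell viability, called from curve shape rather than a numeric limit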;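 also: potency is read from the fitted curve at half-maximal effect; cells exposed to compound for 40 hours at 37 °C before reading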); conditions: qHTS
How it was run: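 HEK293 cells in complete medium were exposed to compound for 40 hr at 37 °C, then cellular ATP was read by CellTiter-Glo luminescence. Data were normalized to DMSO (basal) and 100 uM tamoxifen (100% inhibition), and AC50 came from Hill fits.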

[11] = Cell Viability - HepG2 (AID 433; calls by dose curve;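 also: potency is read from the fitted curve at half-maximal effect; potency for ATP loss meaning cytotoxicity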); conditions: qHTS
How it was run: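 ATP luminescence (CellTiter-Glo) after 40 h compound exposure, 37 °C, HepG2, 1500 cells/well, complete medium. Normalized: DMSO = basal, 100 uM tamoxifen = 100% inhibition. AC50 via standard Hill equation.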

[12] = Cell Viability - MRC5 (AID 434; calls by dose curve;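 also: potency is read from the fitted curve at half-maximal effect; potency reflects cytotoxicity seen as loss of intracellular ATP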); conditions: MRC5 lung fibroblast viability, qHTS
How it was run: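 Decrease in intracellular ATP, quantified by luciferase light output, reflects compound toxicity toward MRC5 cells exposed for 40 hr in complete culture medium. Concentration-response curves, scaled between DMSO and 100 uM tamoxifen, gave AC50 values.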

[13] = Cell Viability - SK-N-SH (AID 435; calls by dose curve; also: potency is read from the fitted curve at half-maximal effect); conditions: SK-N-SH neuroblastoma cell viability qHTS
How it was run: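 CellTiter-Glo ATP luminescence, 20 min RT read; cells pre-plated 5 hr, compound 40 hr at 37 °C, 1500 cells/well, complete medium. Normalized DMSO = 0, 100 uM tamoxifen = 100% inhibition; Hill-fit AC50.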

[14] = Cell Viability - N2a (AID 540; active = well fitted curve in the direction sought with a large enough effect; an effect the other way counts as inactive or inconclusive; also: nearly all actives have a fitted effect of over 45% in size; also: potency is read from the fitted curve at half-maximal effect;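 as to activity change, negative = cytotoxicity: plate controls were DMSO alone for no effect and tamoxifen control for full effect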); conditions: N2a mouse neuroblastoma cell viability; activity change, negative = cytotoxicity: at 92.2 µM (top of the series)
How it was run: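 N2a mouse neuroblastoma, 1500 cells/well, 5 hr settle; compound 40 hr, 37 °C; CellTiter-Glo 20 min RT; luminescence; Hill-fit AC50.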

[15] = Cell Viability - NIH 3T3 (AID 541; active = well fitted curve in the direction sought with a large enough effect; an effect the other way counts as inactive or inconclusive; also: nearly all actives have a fitted effect of over 25% in size; also: potency is read from the fitted curve at half-maximal effect;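 as to activity change, negative = cytotoxicity: plate controls were DMSO alone for no effect and tamoxifen positive control for full effect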); conditions: NIH 3T3 cell viability, qHTS; activity change, negative = cytotoxicity: at 92.2 µM (top of the series)
How it was run: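 qHTS format; 40 hr compound exposure, 37 °C; CellTiter-Glo luminescence (cellular ATP) read-out after 20 min at RT. Decrease in ATP = cytotoxicity; AC50 from standard Hill fit.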

[16] = Cell Viability - HUV-EC-C (AID 542; active = well fitted curve in the direction sought with a large enough effect; an effect the other way counts as inactive or inconclusive; also: nearly all actives have a fitted effect of over 35% in size; also: potency is read from the fitted curve at half-maximal effect)
How it was run: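 Luminescent ATP read-out (CellTiter-Glo, 20 min room temperature) after 40 hr compound treatment of HUV-EC-C cells at 37 °C. Concentration-response data fitted with the standard Hill equation to give AC50; tamoxifen and doxorubicin served as positive controls.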

[17] = Cell Viability - H-4-II-E (AID 543; active = well fitted curve in the direction sought with a large enough effect; an effect the other way counts as inactive or inconclusive; also: nearly all actives have a fitted effect of over 35% in size; also: potency is read from the fitted curve at half-maximal effect)
How it was run: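 qHTS, rat hepatoma H-4-II-E, 1500 cells/well; 40 hr compound exposure, 37 °C; CellTiter-Glo ATP luminescence after 20 min RT; AC50 by standard Hill fit.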

[18] = Cell Viability - SH-SY5Y (AID 544; active = well fitted curve in the direction sought with a large enough effect; an effect the other way counts as inactive or inconclusive; also: nearly all actives have a fitted effect of over 55% in size; also: potency is read from the fitted curve at half-maximal effect)
How it was run: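 SH-SY5Y, 1500 cells/well, 5 hr pre-incubation 37 °C; cpd 40 hr 37 °C; CellTiter-Glo 20 min RT; luminescence (ATP) read. qHTS concentration-response, Hill fit → AC50. Tamoxifen, doxorubicin as positive controls.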

[19] = Cell Viability - Renal Proximal Tubule (AID 545; active = well fitted curve in the direction sought with a large enough effect; an effect the other way counts as inactive or inconclusive; also: nearly all actives have a fitted effect of over 40% in size; also: potency is read from the fitted curve at half-maximal effect;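 as to activity change, negative = cytotoxicity: 0% = DMSO only and -100% = 100 µM tamoxifen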)
How it was run: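 Rat kidney proximal tubule cells, freshly isolated; 1000 cells/well, 5 hr settle, compound 40 hr 37 °C. CellTiter-Glo 20 min RT, luminescence read. AC50 by standard Hill fit.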

[20] = Cell Viability - Mesenchymal (AID 546; active = well fitted curve in the direction sought with a large enough effect; an effect the other way counts as inactive or inconclusive;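 also: cells exposed to compound for 40 hours before reading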; also: potency is read from the fitted curve at half-maximal effect;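 as to activity change, negative = cytotoxicity: 0% = DMSO only and -100% = 100 µM tamoxifen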); conditions: mesenchymal cells viability, qHTS; activity change, negative = cytotoxicity: at 91.7 µM (top of the series)
How it was run: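 In this qHTS cytotoxicity format, glomerulus-derived human mesenchymal kidney cells received compound for 40 hr, then luciferase-based ATP quantitation. Concentration-response data were fitted with the Hill equation.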

CCCCCCCCC(=O)NCc1ccc(O)c(OC)c1
inactive: outcome [1] | activity change, negative = inhibition ([3]; at 38 µM (top of the series)) 6.44% | outcome [4] | Potency [5] > 46 µM | outcome [6]
active: Potency [2] 12.6 µM

c1ccc2nc(N3CCNCC3)ccc2c1
active: Potency [2] 1.58 µM and 1.26 µM and 251 nM
inactive: outcome [1] | activity change, negative = inhibition ([3]; at 17.2 µM (top of the series)) -7.47% | activity change, negative = inhibition ([3]; at 38 µM (top of the series)) -5.87% | outcome [4] | Potency [5] > 46 µM and > 20.6 µM | outcome [7] | outcome [6]

COP(=O)(OC)OC=C(Cl)Cl
active: Potency [15] 12.6 µM | Potency [18] 15.8 µM
inactive: Potency [8] > 92 µM | Potency [9] > 92 µM | Potency [10] > 92 µM | Potency [11] > 92 µM | Potency [13] > 92 µM | outcome [7] | Potency [14] | Potency [16] | Potency [17] | Potency [19] | Potency [20]
30.9 µM (active) and > 92 µM (inactive): Potency [12]

O=C(CCl)c1ccc(Cl)cc1Cl
inactive: outcome [7]
active: Potency [8] 47.1 µM | Potency [9] 0.345 µM | Potency [11] 47.9 µM | Potency [13] 9.56 µM | Potency [14] 31.6 µM | activity change, negative = cytotoxicity [15] -145% | Potency [17] 10 µM | Potency [18] 1.26 µM | Potency [20] 31.6 µM

COP(=O)(OC)C(O)C(Cl)(Cl)Cl (stereo unspecified)
inactive: outcome [1] | outcome [4]

Oc1c(Br)cc(Br)cc1Br
inactive: Potency [8] > 92 µM | Potency [10] > 92 µM | Potency [11] > 92 µM | Potency [12] > 92 µM | Potency [13] > 92 µM | outcome [7] | Potency [14] | Potency [15] | Potency [16] | Potency [17] | Potency [18] | Potency [19] | Potency [20]

COc1ccc(C(=O)N2CCCC2=O)cc1
inactive: outcome [1] | activity change, negative = inhibition ([3]; at 17.2 µM (top of the series)) -27.3% | activity change, negative = inhibition ([3]; at 38 µM (top of the series)) 11.8% | outcome [4] | Potency [5] > 46 µM | outcome [7] | outcome [6]

CCCCCCCCCCCC[N+](C)(C)CCOc1ccccc1
inactive: outcome [7] | Potency [18]
active: Potency [8] 13.7 µM | Potency [9] 25.2 µM | Potency [10] 29.6 µM | Potency [11] 58.8 µM | Potency [12] 14.5 µM | Potency [13] 24.5 µM | Potency [14] 7.94 µM | activity change, negative = cytotoxicity [15] -137% | Potency [16] 31.6 µM | Potency [17] 39.8 µM | Potency [19] 12.6 µM | Potency [20] 25.1 µM

COc1ccc(CN2CCNCC2)c(OC)c1OC
inactive: outcome [1] | activity change, negative = inhibition ([3]; at 17.2 µM (top of the series)) -8.2% | outcome [4] | Potency [5] > 20.6 µM | outcome [7] | outcome [6]

O=C(CCCN1CCC(n2c(=O)[nH]c3ccccc32)CC1)c1ccc(F)cc1
inactive: outcome [1] | Potency [2] | outcome [4] | Potency [5] > 20.6 µM | outcome [7] | outcome [6]

C[C@H](N)[C@H](O)c1ccc(O)c(O)c1
inactive: outcome [1] | Potency [2] | activity change, negative = inhibition ([3]; at 17.2 µM (top of the series)) -6.73% | activity change, negative = inhibition ([3]; at 38 µM (top of the series)) 1.06% | outcome [4] | outcome [7] | outcome [6]

C[N+]1(C)[C@@H]2CC[C@H]1CC(OC(=O)C(CO)c1ccccc1)C2 (stereo partly specified)
active: activity change, negative = inhibition ([3]; at 17.2 µM (top of the series)) -95.4% and -94.2%
inactive: outcome [1] | outcome [4]
